Measured values reported in PubChem BioAssay (Tox21).
Records with an inconclusive call do not appear. Unmarked numbers belong to inactive results. The call rests on the fitted dose curve.
On the % scale 0 is the no-effect control and ±100 the full control effect.

Test: qHTS assay to identify small molecule agonists of the hypoxia (HIF-1) signaling pathway - cell viability counter screen (AID 1224844); further: nearly all actives have a fitted effect of over 50% in size
Settings: HRE-bla ME-180 viability, CellTiter-Glo luminescence, 17 h; series mostly up to 76.8 µM; activity change, negative = cytotoxicity: at the top concentration
Source text: National Center for Advancing Translational Sciences [NCATS]
NIH Chemical Genomics Center [NCGC]
U.S. Environmental Protection Agency [EPA]
National Institutes of Environmental Health Sciences [NIEHS]
National Toxicology Program [NTP]
U.S. Food and Drug Administration [FDA]
Hypoxia-inducible factor-1 (HIF-1) is the major hypoxia-regulated transcription factor that controls cellular responses to low oxygen concentration. HIF-1 is composed of two subunits: hypoxia responsive HIF-1-alpha and constitutively expressed HIF-1-beta, which is also known as aryl hydrocarbon receptor nuclear translocator. During hypoxic conditions, HIF-1-alpha heterodimerizes with HIF-1-beta and translocates into the nucleus where the HIF-1 complex binds to the hypoxia-response element (HRE) and activates expression of target genes such as VEGF (vascular endothelial growth factor). The HIF-1 pathway is essential to normal growth and development, and is involved in the pathophysiology of cancer, inflammation, and ischemia.
Using a beta-lactamase reporter-gene under control of the hypoxia response element, a cell-based assay [CellSensor(TM) HRE-bla ME-180 from Life Technologies, Carlsbad, CA] was used to measure hypoxia-induced signaling. Tox21 10K library compounds were measured for their ability to induce the reporter gene activity. The cytotoxicity of the Tox21 compound library against HRE-bla ME-180 cell line was tested in parallel by measuring cell viability using CellTiter-Glo assay (Promega, Madison, WI) in the same assay wells.
Tox21 Assay Protocol Summary:
HRE-bla ME-180 cells were dispensed at 2,000 cells per well in 6 uL of assay medium containing 0.5% dialyzed FBS into black wall/clear-bottom 1536-well plates using a Multidrop Combi (Thermo Scientific, Waltham, MA) dispenser. After the assay plates were incubated at 37C and 5% CO2 for 5 hrs, 23 nL of compounds dissolved in DMSO, positive controls or DMSO only was transferred to each well of the assay plate using a Pintool station (Kalypsys, San Diego, CA). The assay plates were incubated at 37C and 5% CO2 for 17 hrs. One uL of LiveBLAzerTM B/G FRET substrate (CCF4-AM) (Life Technologies) was added to each well using a Flying Reagent Dispenser (FRD, Aurora Discovery, San Diego, CA). After 2 hr incubation at room temperature, fluorescence intensity (405 nm excitation, 460 nm and 530 nm emissions) was measured using an Envision plate reader (PerkinElmer, Shelton, CT). For cytotoxicity, 4 ul/well of CellTiter-Glo reagent was added into the assay plates using an FRD. After 30 min incubation at room temperature, the luminescence intensity was measured using a ViewLux plate reader (PerkinElmer).
In the case of `Cc1ncsc1CCO`, the “activity change, negative = cytotoxicity” value is reported as 5.57%. With `CCCCOc1cc(C(=O)OCCN(CC)CC)ccc1N` the “activity change, negative = cytotoxicity” value was 2.11% [at 35.3 µM]. With `COCCCCCCCCOCCC[Si](C)(O[Si](C)(C)C)O[Si](C)(C)C` the “activity change, negative = cytotoxicity” value was 2.11%. With `Cc1ccccc1N=Nc1ccc(N=Nc2c(O)ccc3ccccc23)c(C)c1` the “activity change, negative = cytotoxicity” value was -0.118% [at 35.3 µM]. In the case of `O=[N+]([O-])c1cccc(Cl)c1Cl`, the “activity change, negative = cytotoxicity” value is reported as -0.0716%. With `CCCCCC(CO)CCC` (stereo not given) the “activity change, negative = cytotoxicity” value was -5.54%. With `Nc1ccc(C(=O)N2CC3CC(CN(Cc4ccccc4)C3)C2)cc1` the “activity change, negative = cytotoxicity” value was -5.64% [at 35.3 µM]. For `OC(CCN1CCCCC1)(c1ccccc1)C1CCCCC1` (stereo not given), the “activity change, negative = cytotoxicity” value was -14.5% [at 35.3 µM]. In the case of `CCN(CC)CCOc1ccc2c(c1)C(=O)c1cc(OCCN(CC)CC)ccc1-2`, the “activity change, negative = cytotoxicity” value is reported as -2.09% [at 35.3 µM]. With `C1CCC2OC2C1` (stereo not given) the “activity change, negative = cytotoxicity” value was -7.12%. For `ClC(Cl)(Cl)c1ccc(C(Cl)(Cl)Cl)cc1`, the “activity change, negative = cytotoxicity” value was -2.28%. For `CC1=CC(=O)/C(=C(/C)O)C(=O)O1`, the “activity change, negative = cytotoxicity” value was 4.47%. For `CC(C)=CCCC(C)CC=O` (stereo not given), the “activity change, negative = cytotoxicity” value was 2.62%. In the case of `O=CNc1ccccc1`, the “activity change, negative = cytotoxicity” value is reported as -29%. With `N#CCCNCCC#N` the “activity change, negative = cytotoxicity” value was 7.25%. In the case of `O=C(Nc1ccccc1)OCC(CN1CCCCC1)OC(=O)Nc1ccccc1` (stereo not given), the “activity change, negative = cytotoxicity” value is reported as 2.05% [at 35.3 µM]. With `Cc1cc(CC(=O)O)c(C)n1-c1ccc(Cl)cc1` the “activity change, negative = cytotoxicity” value was -14.2% [at 35.3 µM]. For `O=[N+]([O-])c1cc[n+]([O-])cc1`, the “activity change, negative = cytotoxicity” value was 0.763%. For `O=C(NN1CCCC1)NS(=O)(=O)c1ccc(Cl)cc1`, the “activity change, negative = cytotoxicity” value was -0.0875% [at 35.3 µM]. Work on `CCCCCCCCCCCCCCCCCBr` yielded an activity change, negative = cytotoxicity of 2.27% [at 15.8 µM]. With `O=C(O)/C=C/c1cnc[nH]1` the “activity change, negative = cytotoxicity” value was -1.87%. With `C#CCOC(=O)[C@@H](C)Oc1ccc(Oc2ncc(Cl)cc2F)cc1` the “activity change, negative = cytotoxicity” value was 10.9%. In the case of `CC(=O)O[C@H]1C[C@@H]2CC[C@@H]3[C@H](CC[C@@]4(C)[C@H]3C[C@H]([N+]3(C)CCCCC3)[C@@H]4OC(C)=O)[C@@]2(C)C[C@@H]1N1CCCCC1`, the “activity change, negative = cytotoxicity” value is reported as 6.42% [at 35.3 µM]. With `CCCCCCCCCCCCCCCBr` the “activity change, negative = cytotoxicity” value was -23.4% [at 35.3 µM]. In the case of `CCCCCCCCCC(=O)OCC`, the “activity change, negative = cytotoxicity” value is reported as -0.509%. In the case of `C[C@@H](C1=C(CCN(C)C)Cc2ccccc21)c1ccccn1`, the “activity change, negative = cytotoxicity” value is reported as -8.11% [at 35.3 µM]. In the case of `O=c1c2ccccc2nnn1CCl`, the “activity change, negative = cytotoxicity” value is reported as -1.9%. For `C=CCCCCCC`, the “activity change, negative = cytotoxicity” value was 3.45%. In the case of `CCN1CCC[C@H]1CNC(=O)c1c(OC)ccc(Br)c1OC`, the “activity change, negative = cytotoxicity” value is reported as 1.57% [at 35.3 µM]. In the case of `CN(C(=O)CCCOc1ccc2[nH]c(=O)ccc2c1)C1CCCCC1`, the “activity change, negative = cytotoxicity” value is reported as 2.58% [at 35.3 µM]. With `CCC(=O)OC(C)(C)C1CC=C(C)CC1` (stereo not given) the “activity change, negative = cytotoxicity” value was -11.2%. For `O=C(NS(=O)(=O)/C=C/c1cccs1)c1ccc(F)cc1Br`, the “activity change, negative = cytotoxicity” value was -12%. With `COc1ccc2[nH]c(S(=O)Cc3ncc(C)c(OC)c3C)nc2n1` (stereo not given) the “activity change, negative = cytotoxicity” value was 3.74% [at 35.3 µM]. In the case of `O=S(=O)(O)c1ccc(O)c2ncccc12`, the “activity change, negative = cytotoxicity” value is reported as 3.88%. For `CCCCOC(O)CC` (stereo not given), the “activity change, negative = cytotoxicity” value was -11.2%. With `CN(C)CC[C@@H](c1ccc(Br)cc1)c1ccccn1` the “activity change, negative = cytotoxicity” value was -1.52% [at 35.3 µM]. In the case of `O=C(O)COC(=O)Cc1ccccc1Nc1c(Cl)cccc1Cl`, the “activity change, negative = cytotoxicity” value is reported as -17.8% [at 35.3 µM]. In the case of `CC(C)c1cccc(C(C)C)c1NC(=O)NS(=O)(=O)c1cc(C(C)(C)O)co1`, the “activity change, negative = cytotoxicity” value is reported as -2.02%. In the case of `O=C1Nc2cc(Cl)ccc2Oc2ccccc21`, the “activity change, negative = cytotoxicity” value is reported as -2.99% [at 35.3 µM]. For `CC(C(=O)O)c1ccc(-c2ccccc2)c(F)c1` (stereo not given), the “activity change, negative = cytotoxicity” value was 1.91%.
